# Compounds without any hit were thinned out: in the full panel of roughly 83,000, 20% have a hit.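 How to read the values: 0–100, growth inhibition (40 = 60% inhibited); 0, no net growth; -100 to 0, cell death (-40 = 40% of starting cells died; -100 = all dead).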 A number with no mark means an inactive call. Calls of active or inactive are those of the source. How the source made its calls: active means growth percent below 10; inactive means the rest.
# What was measured:
# Assay in all cases: NCI-60 one-dose screen, 48 h (100 = growth as untreated, 0 = no growth, -100 = all killed)
# [1] = tested on: NCI-H23 lung; conditions: 10 µM unless noted
# [2] = tested on: NCI-H322M lung; conditions: 10 µM unless noted
# [3] = tested on: HOP-62 NSCLC; conditions: 10 µM unless noted
# [4] = tested on: NCI-H460 lung; conditions: 10 µM unless noted
# [5] = tested on: NCI-H522 lung; conditions: 10 µM
# [6] = tested on: A549/ATCC NSCLC; conditions: 10 µM unless noted
# [7] = tested on: 786-0 renal; conditions: 10 µM unless noted
# [8] = tested on: COLO 205 colon; conditions: 10 µM unless noted
# [9] = tested on: HOP-92 NSCLC; conditions: 10 µM unless noted
SMILES,growth [1],growth [2],growth [3],growth [4],growth [5],growth [6],growth [7],growth [8],growth [9]
NC(=O)c1nc2c([nH]c1=O)CCCC2,104%,120%,94.7%,115%,91.6%,103%,106%,101%,
O=C(NCc1cccnc1)c1ccc([N+](=O)[O-])o1,-89.1% (active),-6.13% (active),-4.75% (active),-64.3% (active),-66.5% (active),-10.5% (active),4.89% (active),-77% (active),
COc1ncnc2c1ncn2C/C(Br)=C(\Br)CCl,15.1%,78.9%,15.6%,-40.7% (active),-72.1% (active),9.47% (active),7.78% (active),-82.6% (active),
CC(C)(C)[Si](C)(C)OC1[C@@H](O[Si](C)(C)C(C)(C)C)[C@@H](CNC(=O)NC(=O)C(F)(F)F)O[C@H]1n1cnc2c(NC(=O)Nc3ccccc3)ncnc21 (stereo partly drawn),86.4%,97.6%,93%,,,51.4%,83.1%,91.9%,-11.4% (active)
CCOC(=O)C1=C(C)N2C(=NC3=C(CCCC/C3=C\c3cc(OC)c(OC)c(OC)c3)C2c2cc(OC)c(OC)c(OC)c2)S1 (stereo not drawn),61.9%,96.5%,50%,60%,,60.3%,,81.2%,
Cc1cc(=O)c2c(C)ccc(C)c2[nH]1,100%,109%,104%,111%,,93.1%,96.4%,125%,
CC1=CN2C(=NC3=C(CCCC/C3=C\c3ccccc3)C2c2ccccc2)S1 (stereo not drawn),101%,101%,103%,107%,,108%,105%,122%,
COc1cc(-c2nc(SC(C)C)nc(Nc3cccc(C)c3)c2C#N)cc(OC)c1OC,103%,107%,103%,108%,,91%,109%,109%,
O=C1NC(=O)C2(CCCC2C(=O)O)N1 (stereo not drawn),98.3%,117%,111%,106%,,105%,94.9%,109%,
O=[N+]([O-])c1ccc2nc(N/N=C/c3ccc(O)cc3)sc2c1,73.3%,58.8%,68.7%,,,30.7%,50.9%,89.9%,58.9%
COc1ccc(-c2nc3sc(C)nn3c2-c2nc3cc(C)c(C)cc3[nH]2)cc1,93.9%,99.4%,91.8%,,,96.3%,98.4%,115%,87.9%
COC(=O)c1c2c(c(C)[n+]([O-])c1C)C(=O)C=C(NCc1ccc(Cl)cc1)C2=O,-35.7% (active),-7.11% (active),2.25% (active),,,-16.5% (active),7.94% (active),,-27.9% (active)
C[C@]1(CO)C[C@@H](O)C[C@]2(C)[C@@H]1CC[C@@]13C[C@@H]4[C@@H](C[C@H]12)[C@]4(C)C3,108%,103%,101%,,101%,102%,104%,,103%
Cc1c(C(=O)Nc2nc(-c3ccccc3)cs2)nnn1-c1ccccc1Br,28.7% [50 µM],79.5% [50 µM],94.7% [50 µM],45.2% [50 µM],,30.9% [50 µM],66.7% [50 µM],42.3% [50 µM],
CCN(CC)CCCNc1ccc(C)c2sc3ccccc3c(=O)c12,53.8%,57.2%,40.9%,,54.4%,19.1%,32.5%,-70.2% (active),25.3%
COc1ccc(Nc2[nH]n(C3=Nc4ccccc4Sc4ccccc43)c(=O)c2C#N)cc1,28.3%,89.1%,75.9%,,29.6%,55.2%,64.7%,15.1%,

SMILES,growth [1],growth [2],growth [3],growth [4],growth [5],growth [6],growth [7],growth [8],growth [9]
COc1ccc(OC2=C(C#N)C(=N)N3c4ccccc4Sc4ccccc4C3N2)cc1 (stereo not drawn),87.9%,97.5%,79.9%,,97.8%,104%,105%,103%,
COc1cc(-c2nc(Nc3nc4ccccc4[nH]3)nc(N)c2C#N)cc(OC)c1OC,87.9%,83.2%,65.1%,,20.1%,69.6%,67.1%,32.3%,50.5%
COc1ccc(Nc2nc(NCCNc3ccnc4cc(Cl)ccc34)nc(N3CCOCC3)n2)cc1,82.3%,74.5%,92.2%,37.2%,,70.9%,57.2%,-37.2% (active),
O=C(Nc1nc2ccccc2[nH]1)C(=O)Nc1nc2ccccc2[nH]1,89.6%,91.8%,98.6%,,101%,97.5%,108%,103%,
O=C1/C(=C/c2ccc(Cl)cc2)N=C(c2ccccc2)N1CCc1cccs1,61.4%,82.2%,108%,,23%,30.6%,50.9%,100%,
CNc1ccc(Br)cc1-c1n[nH]c(=O)[nH]c1=O,90.8%,115%,105%,101%,,112%,95%,131%,
O=C1c2ccccc2-c2cn(Cc3ccccc3)c3cccc(c23)C1c1cccnc1 (stereo not drawn),45.5%,54%,36%,,,42.2%,52.2%,,76.8%
CCC(C)Oc1cc(/C=N/NC(=O)c2cnn3c2NC(c2ccccc2)C3)ccc1OC (stereo not drawn),58%,45%,37.2%,,10.7%,43.6%,47.6%,,71.8%
COc1cc(/C=C2\C(=O)N(c3c(Cl)cccc3Cl)c3ccccc32)cc(OC)c1O,48.1%,48.2%,48.6%,-4.41% (active),,16.9%,13.9%,74.8%,
Cc1ccccc1-n1nnc(C(=O)Nc2nc(-c3ccccc3)c(-c3ccccc3)s2)c1C,76.3% [50 µM],84.4% [50 µM],84.8% [50 µM],,,65.4% [50 µM],87.4% [50 µM],92.8% [50 µM],62.3% [50 µM]
c1ccc(-c2nc(N3CCOCC3)c3c4c(sc3n2)CCCCCC4)nc1,62.1%,73%,70.3%,33.6%,,28.9%,87.1%,68.5%,
N#Cc1ccc(C(F)(F)F)nc1N1CCC(C(=O)Nc2ccc(Cl)cc2)CC1,72%,71.1%,69%,34.1%,,53.2%,70.4%,85.9%,
COc1cc(C2CC(=O)Nc3c2ccc2ccccc32)cc(Br)c1OC (stereo not drawn),28.5%,33.1%,24.9%,,-42.7% (active),18.6%,30.6%,-57.5% (active),
CN1CCN(C(=O)OCCOCCOC(=O)N2CCN(C)CC2)CC1,97.6%,105%,106%,107%,,104%,94.5%,102%,
Cc1cccc2c(=O)c3c(sc12)c(NCCNCCO)nc1ccccc13,55.3%,37.7%,22.6%,,,37.7%,52.9%,,33.1%
